Reference: PubChem BioAssay (NCATS)
Inconclusive results are not listed. A call without a number means that no potency is given here. Unmarked numbers belong to inactive results. The source made the active and inactive calls. The call rests on the fitted dose curve; in most records, active means well fitted cell-killing curve with a large enough effect; inconclusive means small, poorly fitted or top-dose-only effect, or effect the other way; inactive means flat fitted curve, though single readings scatter.

What was measured:
Assay in all cases: Primary qHTS to identify gynecologic anti-cancer compounds using libraries of approved drugs and bioactive compounds (AID 1345084); further: nearly all actives have a fitted effect of over 55% in size
C33A = conditions: Gynecologic cancer cell panel viability, ATPlite luminescence, 48 h; series mostly up to 57.5 µM
How it was run: (§1)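 Five-point cytotoxicity, 48 h drug exposure at 37 C, 5% CO2, on cells seeded 16 h beforehand. ATP content read by ATPlite luminescence.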

CASKI = conditions: Gynecologic cancer cell panel viability, ATPlite luminescence, 48 h; series mostly up to 57.5 µM
How it was run: as §1

Es-2 = conditions: Gynecologic cancer cell panel viability, ATPlite luminescence, 48 h; series mostly up to 57.5 µM
How it was run: as §1

HeLa = conditions: Gynecologic cancer cell panel viability, ATPlite luminescence, 48 h; series mostly up to 57.5 µM
How it was run: as §1

Hek293T = conditions: Gynecologic cancer cell panel viability, ATPlite luminescence, 48 h, control line for the selectivity index; series mostly up to 57.5 µM
How it was run: as §1

CAOV3 = conditions: Gynecologic cancer cell panel viability, ATPlite luminescence, 48 h; series mostly up to 57.5 µM
How it was run: as §1
Potency means the concentration at half of the fitted maximal effect.

Compound: CO[C@H]1C[C@@H]2CC[C@@H](C)[C@@](O)(O2)C(=O)C(=O)N2CCCC[C@H]2C(=O)O[C@H]([C@H](C)C[C@H]2CC[C@@H](OP(C)(C)=O)[C@H](OC)C2)CC(=O)[C@H](C)/C=C(\C)[C@@H](O)[C@@H](OC)C(=O)[C@H](C)C[C@H](C)/C=C/C=C/C=C/1C
- Potency (C33A): inactive
- Potency (CASKI): inactive
- Potency (Es-2): inactive
- Potency (HeLa): inactive
- Potency (Hek293T): inactive

Compound: CC(=O)NCC(=O)N1C2CCC1c1cc(Nc3ncc(C(F)(F)F)c(NC4CCC4)n3)ccc12 (stereo not given)
- Potency (C33A): inactive
- Potency (Es-2): 14.1 µM (active)
- Potency (Hek293T): 3.98 µM (active)

Compound: CNCc1ccc(-c2cc(-c3nc(-c4ccc(S(=O)(=O)C(C)C)cc4)cnc3N)on2)cc1
- Potency (C33A): inactive
- Potency (Es-2): 8.91 µM (active)

Compound: CC[C@H](C)[C@H](NC(=O)[C@H]([C@@H](C)CC)N(C)C(C)=O)C(=O)N[C@H](C(=O)N[C@@H](CC(C)C)C(=O)[C@@]1(C)CO1)[C@@H](C)O
- Potency (C33A): 0.1 µM (active)
- Potency (HeLa): 0.1 µM (active)

Compound: Cc1cc(N(C)C)ccc1-c1nc2ccc(-c3nc4ccc(N5CCN(C)CC5)cc4[nH]3)cc2[nH]1
- Potency (C33A): inactive
- Potency (Es-2): inactive
- Potency (HeLa): inactive
- Potency (Hek293T): inactive

Compound: CCCCNc1ncc2c(-c3ccc(CN4CCN(C)CC4)cc3)cn(C3CCC(O)CC3)c2n1 (stereo not given)
- Potency (C33A): inactive
- Potency (HeLa): 1.78 µM (active)
- Potency (Hek293T): inactive

Compound: COc1cc(C(=O)NC2CCN(C)CC2)c(F)cc1Nc1ncc2c(n1)N(C1CCCC1)CC(F)(F)C(=O)N2C
- Potency (C33A): 0.282 µM (active)
- Potency (Es-2): 35.5 µM (active)

Compound: CN1CCC(Nc2nc(Nc3ccc(Oc4ccccc4)cc3)c3c(=O)[nH]cc(Br)c3n2)CC1
- Potency (C33A): inactive
- Potency (Hek293T): inactive

Compound: C=CC(=O)N1CCN(C(=O)CNc2cc(I)c(Cl)cc2O)CC1
- Potency (C33A): inactive
- Potency (Es-2): inactive
- Potency (HeLa): inactive
- Potency (Hek293T): inactive

Compound: NC[C@@](O)(c1ccc(Cl)cc1)c1ccc(-c2cn[nH]c2)cc1
- Potency (C33A): 22.4 µM (active)
- Potency (CASKI): 28.2 µM (active)
- Potency (HeLa): 25.1 µM (active)
- Potency (Hek293T): 28.2 µM (active)

Compound: CC(C)(C)c1ccc(S(=O)(=O)NCc2ccc(C(=O)Nc3cccnc3)cc2)cc1
- Potency (C33A): 7.94 µM (active)
- Potency (Es-2): 3.55 µM (active)
- Potency (HeLa): 1.78 µM (active)

Compound: C[C@@H]1COCCN1c1cc(C2(S(C)(=O)=O)CC2)nc(-c2cccc3[nH]ccc23)n1
- Potency (C33A): 4.47 µM (active)
- Potency (Es-2): 3.16 µM (active)
- Potency (Hek293T): 7.94 µM (active)

Compound: O=C(c1cccc(Cl)c1F)N1CCN(Cc2cccc(Nc3nccs3)n2)CC1
- Potency (C33A): inactive
- Potency (Es-2): inactive
- Potency (HeLa): 1 µM (active)

Compound: CN(c1ccccc1CNc1nc(Nc2ccc3c(c2)CC(=O)N3)ncc1C(F)(F)F)S(C)(=O)=O
- Potency (C33A): 6.31 µM (active)
- Potency (Es-2): 20 µM (active)
- Potency (HeLa): 15.8 µM (active)

Compound: O=[N+]([O-])c1cccc2[nH]c(CNc3nc(N4CCOCC4)nc4c3ncn4-c3ccsc3)nc12
- Potency (C33A): 0.178 µM (active)
- Potency (CASKI): 0.891 µM (active)
- Potency (HeLa): 0.891 µM (active)
- Potency (Hek293T): 0.316 µM (active)

Compound: CCCN1CCC(c2cccc(S(C)(=O)=O)c2)CC1
- Potency (C33A): inactive
- Potency (Es-2): inactive
- Potency (HeLa): inactive
- Potency (Hek293T): inactive

Compound: CC1(C)CC[C@]23CO[C@@]4(CCC5[C@@]6(C)CC[C@H](O[C@@H]7OC[C@H](O[C@@H]8O[C@H](CO)[C@@H](O)[C@H](O)[C@H]8O)[C@H](O)[C@H]7O[C@@H]7O[C@H](CO)[C@@H](O[C@@H]8O[C@H](CO)[C@@H](O)[C@H](O)[C@H]8O)[C@H](O)[C@H]7O)[C@@](C)(CO)C6CC[C@@]5(C)[C@]4(C)C[C@H]2OC2OCC(O)C(O)C2O)C3C1 (stereo not given in full)
- activity change, negative = cytotoxicity (C33A): -28.5% [at 6.55 µM]
- activity change, negative = cytotoxicity (HeLa): -27.3% [at 6.55 µM]

Compound: C[C@@H]1O[C@@H](O[C@H]2[C@H](O[C@H]3[C@H](O[C@H]4CC[C@@]5(C)C(CC[C@]6(C)C5CC=C5[C@@H]7CC(C)(C)CC[C@]7(C(=O)O[C@@H]7O[C@H](CO)[C@@H](O[C@@H]8O[C@@H](C)[C@H](O)[C@@H](O)[C@H]8O)[C@H](O)[C@H]7O)CC[C@]56C)C4(C)C)OC[C@H](O)[C@@H]3O)O[C@H](CO)[C@@H](O)[C@@H]2O)[C@H](O)[C@H](O)[C@H]1O (stereo not given in full)
- activity change, negative = cytotoxicity (C33A): -22.7% [at 6.55 µM]
- activity change, negative = cytotoxicity (Es-2): -47.2% [at 6.55 µM]

Compound: CC(Oc1cc(-n2cnc3ccc(CN4CCN(C)CC4)cc32)sc1C(N)=O)c1ccccc1C(F)(F)F (stereo not given)
- Potency (C33A): 8.91 µM (active)
- Potency (Es-2): 7.94 µM (active)
- Potency (HeLa): 3.55 µM (active)

Compound: CC(=O)OC1C(=O)C2(C)C(O)CC3OCC3(OC(C)=O)C2C(OC(=O)c2ccccc2)C2(O)CC(OC(=O)C(O)C(NC(=O)c3ccccc3)c3ccccc3)C(C)=C1C2(C)C (stereo not given)
- Potency (C33A): inactive
- Potency (Es-2): 0.316 µM (active)
- Potency (Hek293T): inactive

Compound: COc1cc(C(=O)NC2CCN(C)CC2)ccc1Nc1ncc2c(n1)N(C1CCCC1)CC(F)(F)C(=O)N2C
- Potency (CAOV3): 25.1 µM (active)

Compound: O=C(c1cn(Cc2cncn2Cc2ccc(Br)cc2)cc1-c1cccc2ccccc12)N1CCOCC1
- Potency (C33A): inactive
- Potency (Es-2): inactive

Compound: N#Cc1c(Oc2ccc(F)c(NC(=O)Cc3cccc(C(F)(F)F)c3)c2)ccc2nc(NC(=O)C3CC3)sc12
- Potency (C33A): inactive
- Potency (Es-2): 5.62 µM (active)
- Potency (HeLa): 10 µM (active)

Compound: CN1CCN(c2ccc(C(=O)Nc3n[nH]c4ccc(Cc5cc(F)cc(F)c5)cc34)c(NC3CCOCC3)c2)CC1
- Potency (C33A): inactive
- Potency (Es-2): inactive
- Potency (Hek293T): inactive

Compound: C=C1C(=O)OC2/C=C(\CO)CC/C=C(\C=O)CC(OC(=O)CC(C)C)C12 (stereo not given)
- Potency (C33A): inactive
- Potency (CASKI): inactive
- Potency (HeLa): inactive
- Potency (Hek293T): inactive

Compound: C[C@@H]1CCC2C(C)(C)[C@H](O)CC[C@]2(C)[C@@]12Cc1c(O)cc3c(c1O2)CNC3=O (stereo not given in full)
- Potency (CAOV3): inactive

Compound: O=C(O)C1CN(Cc2ccc(-c3nc4cc(Cc5ccccc5F)ccc4s3)c(F)c2)C1
- activity change, negative = cytotoxicity (C33A): 7.49% [at 11.6 µM]
- activity change, negative = cytotoxicity (Es-2): 0.907% [at 11.6 µM]
- activity change, negative = cytotoxicity (HeLa): 11.8% [at 11.6 µM]
- activity change, negative = cytotoxicity (Hek293T): 9.39% [at 11.6 µM]

Compound: COc1cc2ncnc(Nc3ccc(F)c(Cl)c3)c2cc1NC(=O)/C=C/CN1CCCCC1
- Potency (CAOV3): 22.4 µM (active)

Compound: CC1COC(Nc2ccc3ncnc(Nc4ccc(OCc5nccs5)c(Cl)c4)c3c2)=N1 (stereo not given)
- Potency (C33A): inactive
- Potency (Es-2): inactive
- Potency (HeLa): inactive

Compound: C#CCN(Cc1cc2c(=O)n(C)c(CN3CCN(C)CC3)nc2cc1Cl)c1ccc(C(=O)NCc2cccnc2)cc1
- Potency (CAOV3): 44.7 µM (active)

Compound: CN1c2ccccc2C(=O)N2CCC3c4ccccc4NC3C21 (stereo not given)
- Potency (C33A): inactive
- Potency (Hek293T): 5.62 µM (active)

Compound: NCc1ccc(Nc2ncc(F)c(Nc3ccccc3)n2)cc1
- Potency (C33A): inactive
- Potency (CASKI): inactive
- Potency (HeLa): 15.8 µM (active)
- Potency (Hek293T): inactive

Compound: O=C(c1ccccc1)c1ccc2nc(NC(=O)c3csc(C4CCN(c5ncnc6ccsc56)CC4)n3)[nH]c2c1
- Potency (C33A): 15.8 µM (active)
- Potency (Hek293T): 8.91 µM (active)

Compound: CN(C)c1ccc2c(c1)OC(N)=C(C#N)C2c1cccc(C(F)(F)F)c1 (stereo not given)
- Potency (C33A): 0.631 µM (active)
- Potency (Es-2): 1 µM (active)
- Potency (HeLa): 0.501 µM (active)

Compound: O=C(Nc1ccc(Cl)cc1F)c1ccccc1O
- Potency (C33A): 14.1 µM (active)
- Potency (Es-2): 15.8 µM (active)
- Potency (Hek293T): 17.8 µM (active)

Compound: COc1cc2nc(N3CCCC3)nc(NCCCCCN3CCCC3)c2cc1OC
- Potency (C33A): 15.8 µM (active)
- Potency (HeLa): 25.1 µM (active)
- Potency (Hek293T): 15.8 µM (active)

Compound: COc1ccc(/C=C/C(=O)O[C@@H]2[C@@H](O)[C@H](C)O[C@@H](O[C@H]3[C@@H]4C=CO[C@@H](O[C@H]5O[C@@H](CO)[C@H](O)[C@@H](O)[C@@H]5O)[C@@H]4[C@@]4(CO)O[C@@H]34)[C@@H]2OC(C)=O)cc1
- Potency (C33A): inactive
- Potency (Es-2): inactive
- Potency (HeLa): inactive
- Potency (Hek293T): inactive

Compound: Cc1ccccc1-n1c([C@H](C)Nc2nc(N)nc3nc[nH]c23)nc2cccc(C)c2c1=O
- Potency (C33A): inactive
- Potency (CASKI): 31.6 µM (active)
- Potency (Hek293T): inactive

Compound: Nc1ccc(/C=C/C(=O)NCc2cc3cc(-c4ccc(C(=O)N5CCC(F)(F)CC5)cc4)cc(-c4ccc(F)cc4)c3o2)cn1
- Potency (C33A): 7.08 µM (active)
- Potency (HeLa): 4.47 µM (active)
- Potency (Hek293T): 3.98 µM (active)

Compound: Cc1cnc(NC(=O)Nc2cc(Br)c(C)cc2OCC2CNCCO2)cn1 (stereo not given)
- Potency (C33A): inactive
- Potency (CASKI): inactive
- Potency (Hek293T): 8.91 µM (active)

Compound: N#Cc1cc(F)cc(-c2nc(-c3ccccn3)no2)c1
- Potency (C33A): inactive
- Potency (CASKI): inactive
- Potency (Hek293T): inactive

Compound: CC1=C(C(=O)O[C@@H]2O[C@H](COC3OCC(O)C(O)C3O)[C@@H](O)[C@H](O)[C@H]2O)C(C)(C)CCC1 (stereo not given in full)
- Potency (CAOV3): inactive
- Potency (CASKI): inactive
- Potency (Es-2): inactive
- Potency (HeLa): inactive
- Potency (Hek293T): inactive

Compound: C=C1C(=O)O[C@H]2C1[C@H](OC(=O)/C(=C/CO)COC(=O)/C(C)=C/CO)CC(=C)[C@@H]1CC(=O)[C@@H](C)[C@@H]12 (stereo not given in full)
- Potency (CAOV3): inactive
- Potency (CASKI): inactive
- Potency (HeLa): inactive
- Potency (Hek293T): inactive

Compound: CC(C)c1c2cc(-c3ccnc(NC4CCC(NC5CCOCC5)CC4)n3)ccc2nn1C (stereo not given)
- Potency (CAOV3): inactive
- Potency (CASKI): 0.631 µM (active)
- Potency (Es-2): 0.316 µM (active)
- Potency (HeLa): 0.708 µM (active)
